Experimental data published in PubChem BioAssay AID651650 (Sanford-Burnham Center for Chemical Genomics, 2012).

What follows are compounds tested against Neuropilin-1 (Homo sapiens) (UniProt O14786) (assay: NRP-1 b1b2 CendR peptide binding inhibitors, dose response, biochemical, FP and AlphaScreen panel (AID 651650)). Conditions: NRP-1 b1b2 / RPARPAR peptide binding, FP or AlphaScreen; run 1, at 100 µM (top of the series).
Sequence of Neuropilin-1 (Homo sapiens) (O14786 whole entry, looked up): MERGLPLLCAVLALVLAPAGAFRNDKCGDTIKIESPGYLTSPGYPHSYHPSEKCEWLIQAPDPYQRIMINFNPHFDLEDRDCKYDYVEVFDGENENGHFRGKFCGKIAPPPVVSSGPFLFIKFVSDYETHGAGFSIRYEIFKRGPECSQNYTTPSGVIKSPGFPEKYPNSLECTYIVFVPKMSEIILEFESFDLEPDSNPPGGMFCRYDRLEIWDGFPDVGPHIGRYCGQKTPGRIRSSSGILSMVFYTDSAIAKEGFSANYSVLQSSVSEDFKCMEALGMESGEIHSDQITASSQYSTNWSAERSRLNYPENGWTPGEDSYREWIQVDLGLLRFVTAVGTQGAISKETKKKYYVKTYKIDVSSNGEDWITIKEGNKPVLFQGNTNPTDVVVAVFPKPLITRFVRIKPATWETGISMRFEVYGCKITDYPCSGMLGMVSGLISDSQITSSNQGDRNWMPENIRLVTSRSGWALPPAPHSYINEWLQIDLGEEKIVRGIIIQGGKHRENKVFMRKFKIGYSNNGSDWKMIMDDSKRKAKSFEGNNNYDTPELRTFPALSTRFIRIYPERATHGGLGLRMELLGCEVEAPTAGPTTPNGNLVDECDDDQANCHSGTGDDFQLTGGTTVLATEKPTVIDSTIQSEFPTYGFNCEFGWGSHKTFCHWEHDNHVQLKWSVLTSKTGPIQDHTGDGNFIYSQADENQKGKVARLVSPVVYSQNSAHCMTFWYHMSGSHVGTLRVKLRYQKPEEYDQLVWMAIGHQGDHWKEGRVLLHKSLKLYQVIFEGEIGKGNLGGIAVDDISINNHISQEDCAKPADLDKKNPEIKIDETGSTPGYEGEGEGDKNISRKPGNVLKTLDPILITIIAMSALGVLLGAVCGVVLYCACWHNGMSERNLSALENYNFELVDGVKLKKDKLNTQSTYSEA

SMILES | inhibition
NS(=O)(=O)c1ccc(CNC(=S)NCc2ccc(F)cc2)cc1 | 42.3%
COc1ccc(CCNC(=O)c2ccc(Cl)c(S(=O)(=O)N(C)c3ccccc3)c2)cc1 | -7.22%
Cc1ccccc1Nc1cc(=O)oc2ccccc12 | 5.19%
CCOC(=O)C[C@H]1c2cc(C(F)(F)F)ccc2S(=O)(=O)N1Cc1ccccc1 | 59.5%
OCCC1CCCCN1CC(O)COCc1ccc(Cl)cc1 (centres undefined) | 22.3%
CCOC(=O)c1ccc(N2CCN(C(=O)c3ccccc3)CC2)c(NC(=O)c2ccco2)c1 | 40.4%
O=S1(=O)CCOC[C@H](Cc2ccccc2)N1Cc1ccccc1F | 46.5%
O=C(COc1cc(Cl)c(Cl)cc1Cl)Nc1ccc([N+](=O)[O-])cc1Cl | 38.3%
COc1ccc(Cl)cc1S(=O)(=O)N1CCN(CC(=O)C(C)(C)C)CC1 | -4.16%
CC(/C=C/c1ccccc1)=N\NC(=O)CCc1ccccc1 | 19.2%
CCN(C[C@H]1N[C@@](CC)(C(=O)OC)[C@H]2C(=O)N(C)C(=O)[C@@H]12)S(=O)(=O)c1ccc(OC)cc1 | 30.5%
Cc1cc(NC(=O)CCC(=O)NNC(=O)c2ccc(C(C)(C)C)cc2)no1 | 102%
Cc1ccc(OCC(=O)Nc2ccc(C)c(S(=O)(=O)N3CCCCCC3)c2)c([N+](=O)[O-])n1 | 44.6%
O=C(NCCN1CCOCC1)c1cc(-c2ccc(F)cc2)on1 | 17.9%
Cc1ccsc1C(=O)N1CCCC(CO)(Cc2ccccc2F)C1 (centres undefined) | 17.8%
Cc1cc(C)n2c(Nc3ccc4c(c3)OCCO4)c(-c3ccccn3)nc2n1 | 6.1%
CCOC(=O)c1c(=O)n(O)c2ccc(OC)cc2[n+]1[O-] | -2.72%
CCn1cc(C(=O)N2CCN(C(=O)c3ccco3)CC2)c2cc(OC)c(OC)cc2c1=O | 77.9%
N/C(CSc1ccc(Cl)cc1)=N\S(=O)(=O)c1ccc(Cl)cc1 | 37.6%
CC(Oc1ccccc1)C(=O)NC1=NCCS1 (centres undefined) | 51.9%

SMILES | inhibition
CC(=O)/C(=N\Nc1ccc(Cl)cc1Cl)Sc1cccc2cccnc12 | 24.8%
OCC[C@H]1C[C@H](O)[C@@H](O)[C@]2(CCCCO2)O1 | -5.29%
COc1ccccc1COc1ccc2c(C)c(CC(=O)O)c(=O)oc2c1C | 44.2%
Cc1ccc(S(=O)(=O)N2[C@@H](c3ccc(Cl)cc3)C(C(=O)OC(C)(C)C)=CC[C@H]2c2ccc(Cl)c(Cl)c2)cc1 | 72.6%
CCC(=O)Nc1nc2nc(-c3ccccc3)cc(-c3ccccc3)n2n1 | 37.2%
CCC1=C(OC(=O)N(CC)CC)N2C(=O)OC(=NCC(=O)OC)[C@]2(Cc2ccccc2)[C@H]2C1=CC[C@H]1C(=O)N(CC(=O)OC)C(=O)[C@H]12 | 70.2%
COc1ccc(C(=O)N2CCC(C)(C(=O)NS(=O)(=O)C3CC3)C2)cc1F (centres undefined) | 12.1%
CCCc1c(C)nc(N2CCN(c3ccccc3OC)CC2)[nH]c1=O | 37.3%
CC(=O)Nc1cc(F)c2c(c1F)Cc1cc(F)ccc1-2 | 64%
Cc1ccc(Cl)c(NC(=O)CSc2cccc[n+]2[O-])c1Cl | -8.97%
O=C(Cn1ccc(NC(=O)OCc2ccccc2)nc1=O)NCCCn1ccnc1 | 48.6%
Cc1ccc(COn2c(-c3ccc(Cl)cc3Cl)nc3ncccc32)cc1 | 7.33%
Nc1ccc(C(=O)Nc2ccc(Nc3ccncc3)cc2)c([N+](=O)[O-])c1 | 102%
Cc1ccc(C(=O)Nc2nnc([C@H]3C[C@H](O)[C@@H](CO)O3)s2)cc1 | 25.4%
COc1cc(C(=O)OCCCOC(=O)c2cc(OC)c(OC)c(OC)c2)cc(OC)c1OC | 13.4%
OCC1OC(n2cnc3c(/C=C(\O)c4ccccc4)ncnc32)C(O)C1O (centres undefined) | 3.57%
NC(=O)C1CCN(c2nc(-c3ccc4occc(=O)c4c3)cs2)CC1 | 53.3%
O=c1[nH]c(Nc2ccccn2)cc2ccccc12 | 81.1%
CCN1C(=O)C(=O)c2cc(C)ccc21 | 13.5%
